# Experimental data as given in ChEMBL document CHEMBL5606458, “ASAP - ZIKV NS2B-NS3 protease fluorescence single point” (2024).
# In all, about 2,700 compounds went through this assay and about 160 (5.9%) showed an effect of 50% or more. The sample as a whole holds a higher share of strong results than the screen did.
# Target: Nonstructural protein 3 (Zika virus) (UniProt A0A024AXB9)
# Sequence (A0A024AXB9 as listed by the source): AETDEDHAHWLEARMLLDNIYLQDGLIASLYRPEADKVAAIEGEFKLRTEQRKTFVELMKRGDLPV
structure (smiles),measurement,setting,value
COc1cnccc1NC(=O)c1cccn(CC(C)C)c1=O,inhibition,"PRVABC59, Concentration 49.5 uM, Number of replicates 2.0, Standard deviation 2.517858799186995 %",14.1%
same,inhibition,"PRVABC59, Concentration 99.01 uM, Number of replicates 2.0, Standard deviation 2.0130939800794283 %",24.9%
same,inhibition,"PRVABC59, Concentration 198.0 uM, Number of replicates 2.0, Standard deviation 1.1565850502914639 %",38%
O=C1NCc2ccccc2C12CCN(C1CS(=O)(=O)C1)CC2,inhibition,"PRVABC59, Concentration 49.5 uM, Number of replicates 2.0, Standard deviation 2.478163590707131 %",-2.5%
same,inhibition,"PRVABC59, Concentration 99.01 uM, Number of replicates 2.0, Standard deviation 1.6189007436906162 %",-1.76%
same,inhibition,"PRVABC59, Concentration 198.0 uM, Number of replicates 2.0, Standard deviation 2.7604333789428463 %",-2.06%
N#C[C@H](c1c[nH]c2ccccc12)N1CCCCC1,inhibition,"PRVABC59, Concentration 49.5 uM, Number of replicates 2.0, Standard deviation 0.9976655532404076 %",2.57%
same,inhibition,"PRVABC59, Concentration 99.01 uM, Number of replicates 2.0, Standard deviation 2.0662033924754 %",3.53%
same,inhibition,"PRVABC59, Concentration 198.0 uM, Number of replicates 2.0, Standard deviation 2.2933585318984724 %",2.01%
CN(C)Cc1cccc(C(=O)Nc2cc(Cl)cc(C(=O)NC(C)(C)CO)c2)c1,inhibition,"PRVABC59, Concentration 49.5 uM, Number of replicates 2.0, Standard deviation 1.8243044214328226 %",6.06%
same,inhibition,"PRVABC59, Concentration 99.01 uM, Number of replicates 2.0, Standard deviation 1.3712089412013073 %",12.5%
same,inhibition,"PRVABC59, Concentration 198.0 uM, Number of replicates 2.0, Standard deviation 2.8457565601547175 %",22%
CC(C)(CO)NC(=O)c1cc(Cl)cc(NC(=O)c2cc(Cl)ccc2O)c1,inhibition,"PRVABC59, Concentration 49.5 uM, Number of replicates 2.0, Standard deviation 2.1093755895168673 %",7.55%
same,inhibition,"PRVABC59, Concentration 99.01 uM, Number of replicates 2.0, Standard deviation 4.458409623609473 %",13.5%
same,inhibition,"PRVABC59, Concentration 198.0 uM, Number of replicates 2.0, Standard deviation 1.5634862358558868 %",19.6%
CN(C)Cc1ccc(C(=O)Nc2cc(Cl)cc(C(=O)NC(C)(C)CO)c2)[nH]1,inhibition,"PRVABC59, Concentration 49.5 uM, Number of replicates 2.0, Standard deviation 0.7294034755731748 %",25.7%
same,inhibition,"PRVABC59, Concentration 99.01 uM, Number of replicates 2.0, Standard deviation 0.13537432871783928 %",38.6%
same,inhibition,"PRVABC59, Concentration 198.0 uM, Number of replicates 2.0, Standard deviation 2.37813693875156 %",53.1%
O=C(Nc1ccc2c(c1)B(O)OC2)c1cccc(OCc2c(Cl)cccc2Cl)c1,inhibition,"PRVABC59, Concentration 49.5 uM, Number of replicates 2.0, Standard deviation 1.6182218422548027 %",13.7%
same,inhibition,"PRVABC59, Concentration 99.01 uM, Number of replicates 2.0, Standard deviation 3.3767515547267357 %",18.1%
same,inhibition,"PRVABC59, Concentration 198.0 uM, Number of replicates 2.0, Standard deviation 1.8193304189589607 %",26.3%
C[C@@H](NC(=O)c1cc(Cl)ccc1NS(=O)(=O)c1ccc(Oc2ccccc2Cl)cc1)[C@H]1CCCO1,inhibition,"PRVABC59, Concentration 49.5 uM, Number of replicates 2.0, Standard deviation 0.31998022259385983 %",30.9%
same,inhibition,"PRVABC59, Concentration 99.01 uM, Number of replicates 2.0, Standard deviation 0.2133183501303701 %",35.1%
same,inhibition,"PRVABC59, Concentration 198.0 uM, Number of replicates 2.0, Standard deviation 0.1263515313886271 %",23.8%
CC[C@H]1CCN(C(=O)c2cc(Cl)ccc2NS(=O)(=O)c2ccc(Oc3ccccc3Cl)cc2)C1,inhibition,"PRVABC59, Concentration 49.5 uM, Number of replicates 2.0, Standard deviation 0.8056939918249262 %",9.4%
same,inhibition,"PRVABC59, Concentration 99.01 uM, Number of replicates 2.0, Standard deviation 0.9468131045821944 %",15.3%
same,inhibition,"PRVABC59, Concentration 198.0 uM, Number of replicates 2.0, Standard deviation 0.6022197968075486 %",23.5%
O=C(c1cc(Cl)ccc1NS(=O)(=O)c1ccc(Oc2ccccc2Cl)cc1)N1CCCC1,inhibition,"PRVABC59, Concentration 49.5 uM, Number of replicates 2.0, Standard deviation 2.8745469037851152 %",9.57%
same,inhibition,"PRVABC59, Concentration 99.01 uM, Number of replicates 2.0, Standard deviation 3.402955430557717 %",14.4%
same,inhibition,"PRVABC59, Concentration 198.0 uM, Number of replicates 2.0, Standard deviation 3.9207965622968795 %",20%
O=C(c1cc(Cl)ccc1NS(=O)(=O)c1ccc(Oc2ccccc2Cl)cc1)N1CCC[C@@H]1CO,inhibition,"PRVABC59, Concentration 49.5 uM, Number of replicates 2.0, Standard deviation 0.644882859919004 %",6.57%
same,inhibition,"PRVABC59, Concentration 99.01 uM, Number of replicates 2.0, Standard deviation 0.07876403049715877 %",37.2%
same,inhibition,"PRVABC59, Concentration 198.0 uM, Number of replicates 2.0, Standard deviation 0.031176529605690447 %",69.4%
O=C(NC[C@H]1CCOC1)c1cc(Cl)ccc1NS(=O)(=O)c1ccc(Oc2ccccc2Cl)cc1,inhibition,"PRVABC59, Concentration 49.5 uM, Number of replicates 2.0, Standard deviation 4.1620208465884945 %",16.4%
same,inhibition,"PRVABC59, Concentration 99.01 uM, Number of replicates 2.0, Standard deviation 1.5720504754733005 %",31.6%
same,inhibition,"PRVABC59, Concentration 198.0 uM, Number of replicates 2.0, Standard deviation 3.020626194849933 %",23.3%
O=C(NC[C@H]1CCCO1)c1cc(Cl)ccc1NS(=O)(=O)c1ccc(Oc2ccccc2Cl)cc1,inhibition,"PRVABC59, Concentration 49.5 uM, Number of replicates 2.0, Standard deviation 0.526737151348054 %",37%
same,inhibition,"PRVABC59, Concentration 99.01 uM, Number of replicates 2.0, Standard deviation 0.29372509619508946 %",35.9%
same,inhibition,"PRVABC59, Concentration 198.0 uM, Number of replicates 2.0, Standard deviation 0.7843616173322282 %",19.9%
C[C@H]1COCCN1C(=O)c1cc(Cl)ccc1NS(=O)(=O)c1ccc(Oc2ccccc2Cl)cc1,inhibition,"PRVABC59, Concentration 49.5 uM, Number of replicates 2.0, Standard deviation 0.03588483834653944 %",17%
same,inhibition,"PRVABC59, Concentration 99.01 uM, Number of replicates 2.0, Standard deviation 0.6631068200403265 %",40.8%
same,inhibition,"PRVABC59, Concentration 198.0 uM, Number of replicates 2.0, Standard deviation 0.09361590556282165 %",58.7%
O=C(c1cc(Cl)ccc1NS(=O)(=O)c1ccc(Oc2ccccc2Cl)cc1)N1CC[C@H](CO)C1,inhibition,"PRVABC59, Concentration 49.5 uM, Number of replicates 2.0, Standard deviation 0.6366783858004793 %",4.61%
same,inhibition,"PRVABC59, Concentration 99.01 uM, Number of replicates 2.0, Standard deviation 1.3685297503351668 %",11.5%
same,inhibition,"PRVABC59, Concentration 198.0 uM, Number of replicates 2.0, Standard deviation 0.3954655654516591 %",72.9%
O=C(c1cc(Cl)ccc1NS(=O)(=O)c1ccc(Oc2ccccc2Cl)cc1)N1CCC[C@H](O)C1,inhibition,"PRVABC59, Concentration 49.5 uM, Number of replicates 2.0, Standard deviation 2.1414055085112063 %",8.55%
same,inhibition,"PRVABC59, Concentration 99.01 uM, Number of replicates 2.0, Standard deviation 0.8713297847731235 %",39.7%
same,inhibition,"PRVABC59, Concentration 198.0 uM, Number of replicates 2.0, Standard deviation 0.024611062132057417 %",79.8%
Cc1cnccc1NC(=O)c1cccn(CC2CCNCC2)c1=O,inhibition,"PRVABC59, Concentration 49.5 uM, Number of replicates 2.0, Standard deviation 3.2606712103202136 %",0.531%
same,inhibition,"PRVABC59, Concentration 99.01 uM, Number of replicates 2.0, Standard deviation 2.3019517896210857 %",3.91%
same,inhibition,"PRVABC59, Concentration 198.0 uM, Number of replicates 2.0, Standard deviation 2.0430462280295743 %",7.25%
c1ccc2c([C@H]3CCN(CC[C@H]4CCCOC4)C3)c[nH]c2c1,inhibition,"PRVABC59, Concentration 49.5 uM, Number of replicates 2.0, Standard deviation 1.010318627219257 %",5.96%
same,inhibition,"PRVABC59, Concentration 99.01 uM, Number of replicates 2.0, Standard deviation 2.5976606536818863 %",9.61%
same,inhibition,"PRVABC59, Concentration 198.0 uM, Number of replicates 2.0, Standard deviation 2.1960692966802595 %",20.4%
